High-throughput results (PubChem BioAssay)
IL1B secr inh – qHTS for Inhibitors of Inflammasome Signaling: IL-1-beta AlphaLISA Primary Screen. THP-1 LPS/ATP IL-1B secretion, AlphaLISA, 16 h; active compounds read low. activity change, % at 57.5 µM. 360,000 compounds, 4.7% hits; in the data active = activity change below about -50%; inconclusive = mostly about -30% to -49%; note: % is set by controls: 0 for no effect and ±100 for the full control effect
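THP-1 cells pretreated 1 hr with compounds (up to 57.5 uM final), then stimulated with LPS (250 ng/mL final) plus ATP (1.25 mM final); secreted IL-1B measured by AlphaLISA after 16 hr, decreased signal indicating inhibition.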
TDP1 inh – qHTS Assay for Inhibitors of Tyrosyl-DNA Phosphodiesterase (TDP1); Potency, µM (doses to about 130 µM), inactives show at the highest dose activity change, negative = inhibition, hits mostly inhibitors; 350,000 compounds, 0.28% hits; recombinant TDP1, AlphaScreen DNA substrate cleavage; Tyrosyl-DNA phosphodiesterase 1 (Homo sapiens), Q9NUW8; AID 485290, 2010; note: potency is the fitted concentration of half-maximal effect; % is set by controls: 0 for no effect and ±100 for the full control effect; nearly all actives have a fitted effect of over 40% in size
Target sequence (Q9NUW8 whole entry, looked up): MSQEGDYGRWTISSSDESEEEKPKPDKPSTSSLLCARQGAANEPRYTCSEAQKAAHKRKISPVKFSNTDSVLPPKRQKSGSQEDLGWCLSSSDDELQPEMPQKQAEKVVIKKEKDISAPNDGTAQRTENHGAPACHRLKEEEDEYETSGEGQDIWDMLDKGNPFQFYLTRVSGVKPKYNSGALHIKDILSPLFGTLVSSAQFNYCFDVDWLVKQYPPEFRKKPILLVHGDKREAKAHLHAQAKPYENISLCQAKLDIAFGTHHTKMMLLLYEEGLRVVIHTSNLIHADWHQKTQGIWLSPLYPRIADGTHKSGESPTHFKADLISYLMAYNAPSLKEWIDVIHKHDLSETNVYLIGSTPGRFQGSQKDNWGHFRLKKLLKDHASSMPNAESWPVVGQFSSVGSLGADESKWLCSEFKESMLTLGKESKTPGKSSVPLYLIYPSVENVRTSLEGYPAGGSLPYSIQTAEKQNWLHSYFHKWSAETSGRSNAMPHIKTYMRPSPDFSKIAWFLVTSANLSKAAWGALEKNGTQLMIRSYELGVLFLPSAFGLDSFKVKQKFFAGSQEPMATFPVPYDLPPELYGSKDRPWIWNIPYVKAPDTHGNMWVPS
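Tdp1 1 nM final; 15 min RT w/ cpd; substrate 15 nM, 5 min; beads 10 ug/ml, 10 min; AlphaScreen read. Neg ctrl: no enzyme.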
TGFb SMAD3 inh – qHTS for Inhibitors of TGF-b | 410,000 compounds, 1.2% hits | HepG2 CAGA-GFP TGF-b/SMAD3 reporter, GFP fluorescence, 18 h; TGF-beta stimulated, 500 pg/mL final | Potency, µM (titrated, usually from 46.1 µM), for the others: top-dose activity, negative = inhibition, actives largely listed as inhibitors; note: potency is the fitted concentration of half-maximal effect; % is set by controls: 0 for no effect and ±100 for the full control effect; nearly all actives have a fitted effect of over 65% in size
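Inhibition of TGF-beta-driven CAGA-GFP reporter expression in HEPG2 cells is measured by cellular GFP fluorescence after 18 h stimulation with 500 pg/mL recombinant TGF-beta in 1% FBS medium at 37 degrees C.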
TDP1 cell CPT – qHTS for Inhibitors of human tyrosyl-DNA phosphodiesterase 1 (TDP1): qHTS in cells in presence of CPT. chicken DT40 Tdp1-/-;hTDP1 cells + 20 nM CPT, ATP luminescence, 48 h. Potency, µM (highest dose often 46.2 µM), without a hit: top-dose activity change, negative = growth inhibition, most hits filed as inhibitors. 420,000 compounds, 12% hits. AID 686979, 2013; note: potency is the fitted concentration of half-maximal effect; % is set by controls: 0 for no effect and ±100 for the full control effect; nearly all actives have a fitted effect of over 55% in size
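Chicken DT40 Tdp1-/- cells stably complemented with human TDP1 were seeded at 400 cells/well in medium containing 20 nM camptothecin, exposed to pin-transferred compounds, and grown at 37 °C for at least 48 hr. Viability was read as ATP luminescence.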
TDP1 cell noCPT – qHTS for Inhibitors of human tyrosyl-DNA phosphodiesterase 1 (TDP1): qHTS in cells in absence of CPT. DT40 Tdp1-/- hTDP1 cells, no CPT, ATP luminescence, 48 h. Potency, µM (titrated, usually from 46.2 µM), inactives show at the highest dose activity change, negative = growth inhibition, usual class: inhibitors. 420,000 compounds, 15% hits. AID 686978, 2013; note: potency is the fitted concentration of half-maximal effect; % is set by controls: 0 for no effect and ±100 for the full control effect; nearly all actives have a fitted effect of over 55% in size
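Chicken DT40 Tdp1-/- cells complemented with human TDP1, screened without camptothecin (DMSO vehicle only), 400 cells/well. Compounds pin-transferred, cells incubated at 37 °C for at least 48 hr. Growth read as ATP-dependent luminescence (CellTiter-Glo, 30 min at RT).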
HepG2 tox – qHTS for Inhibitors of TGF-b: Cytotox Counterscreen; HepG2 CAGA-GFP viability, ATP luminescence, 18 h; Potency, µM (titrated, usually from 46.1 µM), without a hit: at the highest dose activity change, negative = cytotoxicity, actives largely listed as cytotoxic; 410,000 compounds, 0.76% hits; AID 588856, 2011; note: potency is the fitted concentration of half-maximal effect
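HepG2 CAGA-GFP cells (1000/well, DMEM with 1% FBS) received compound, then TGF-beta at 500 pg/mL final, and were incubated 18 hours at 37 degrees C. Viability was read by CellTiter-Glo luminescence. Media-only wells were set as complete cell-killing and DMSO as no toxicity.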
Numbers without * were called inactive; ? = inconclusive; . = no result given; [ ] = remark or other dose. Shown are actives, neighbours in structure and some others; about 18% of the full set was active somewhere. Unless noted, calls come from the whole dose curve; as a rule, active = well fitted curve in the direction sought with a large enough effect; inconclusive = small, poorly fitted or top-dose-only effect, or another doubt; inactive = no such curve, though single readings can be large; an effect the other way counts as inactive or inconclusive.

SMILES	IL1B secr inh	TDP1 inh	TGFb SMAD3 inh	TDP1 cell CPT	TDP1 cell noCPT	HepG2 tox
COc1cc(NC(=O)c2ccccc2F)c(OC)cc1NC(=O)CN1CCOCC1	-5	2%	2%	-19%	?	-5%
CCNc1ncc2nc(CCc3ccccc3)c(=O)n(C3CC3)c2n1	.	.	.	9%	-19%	.
Cc1cccc(NC(=O)c2sc3nc4c(c(-c5cccs5)c3c2N)CN(C)CC4)c1	-86*	7%	1%	?	?	-33%
O=C(CCN1C(=O)C2CC=CCC2C1=O)Nc1nc(-c2ccc(F)c(F)c2)cs1 (centres undefined)	-1	1%	-6%	13µM*	-19%	-5%
Clc1cccc(CNc2ccn3nc(-c4ccccc4Cl)cc3n2)c1	-73*	.	?	?	?	-97%
CN1CCN(c2ccccc2NC(=O)c2ccc(N3CCCCC3)c([N+](=O)[O-])c2)CC1	-63*	3%	0%	12µM*	12µM*	-23%
Cn1c(=O)oc2cc(S(=O)(=O)NCCCN3CCCC3=O)ccc21	5	7%	0%	-3%	17%	-2%
O=C(Nc1ccncc1)c1c(Cl)cccc1Cl	-61*	.	?	9.2µM*	?	-63%
Cc1ccc2[nH]nc(C(=O)N3CCOc4ccc(CN5CCc6sccc6C5)cc4C3)c2c1	.	.	.	-4%[9.04 µM]	?	.
COc1ccc(CN2CCC(C)(Oc3ccc(C(C)=O)cc3)C2)c2ccccc12 (centres undefined)	0	.	0%	?	?	-40%
CCOC(=O)c1c(C)[nH]c(C(=O)C(C)OC(=O)c2cccc(OCc3c(C)noc3C)c2)c1C (centres undefined)	?	-1%	-2%	21µM*	18µM*	13%
COCCNC(=O)c1cccc(OC2CCN(Cc3ccc(Cl)c(F)c3)CC2)c1	-53*	.	?	?	?	2%
Cc1ccccc1CCNC(=O)c1ccc2c(c1)c(C)c(C)n2C	.	11%	0%	?	?	-12%
NC(=O)CC(NC(=O)Cc1cccc2ccccc12)c1ccc(N2CCN(c3ccccc3)CC2)c([N+](=O)[O-])c1 (centres undefined)	20	5%	2%	-6%	-9%	-21%
CCOc1ccc(OCCOC(=O)CN2C(=O)NC3(CCCC3)C2=O)cc1	-5	5%	-21%	?	?	15%
COc1ccc(Cl)cc1Nc1nc(-c2sc(NC(=O)C(C)(C)C)nc2C)cs1	-4	-6%	-7%	5.2µM*	3.7µM*	-1%
CC(=O)c1ccc(N2CCN(C(=O)C3CCN(S(=O)(=O)c4ccc5c(c4)CC(C)N5C(C)=O)CC3)CC2)cc1 (centres undefined)	-8	3%	-7%	18µM*	?	-15%
COc1ccc2c(c1)sc1ncc(C(=O)NCc3ccc(Cl)cc3)c(=O)n12	.	0%	-9%	16%	9%	-9%
Oc1ccc(C2Nc3cccc4cccc(c34)N2)c(O)c1	-4	6%	?	4.1µM*	26µM*	-7%
Cc1cccc(N2CCN(C(=O)CCCn3ncn4c(cc5occc54)c3=O)CC2)c1C	.	5%	?	?	26µM*	-28%
CC(C)(C)N1CC23C=CC(C[C@@H]2C1=O)O3 (some centres undefined)	32	0%	4%	-1%	6%	1%
CC(C)(C)OC(=O)C[C@H]1C/C=C\C[C@H](CC(=O)N[C@@H](CO)Cc2ccccc2)C(=O)N[C@H](C(C)(C)C)COC1=O	-22	0%	0%	?	?	4%
COC(=O)c1cc(NC(=O)CC2C(=O)OCCN2Cc2ccccc2)cc(C(=O)OC)c1 (centres undefined)	.	7%	10%	2%	-1%	22%
COc1ccc(-c2nnc(SCC(=O)Nc3cccc(C(F)(F)F)c3)nc2-c2ccc(OC)cc2)cc1	.	6%	-1%	?	18µM*	-17%
Fc1ccc(NCc2nc3ccccc3n2CCOc2ccccc2Cl)cc1	.	6%	?	?	?	-27%
SMILES	IL1B secr inh	TDP1 inh	TGFb SMAD3 inh	TDP1 cell CPT	TDP1 cell noCPT	HepG2 tox
O=C(Nc1ccccc1)c1cccc(=O)o1	-8	-2%	0%	23%	-19%	-68%
COC(=O)c1cc(S(=O)(=O)N2CCC(c3ccccc3)C2)c[nH]1 (centres undefined)	31	1%	18%	23µM*	?	4%
CC(C)CCN1C(=O)c2ccc(C(=O)OCC(=O)N(CC(C)C)C3CCS(=O)(=O)C3)cc2C1=O (centres undefined)	0	3%	-3%	-8%	6%	-16%
CCCN(C(=O)CSc1nnnn1-c1ccccc1OC)C1CCS(=O)(=O)C1 (centres undefined)	-13	0%	3%	6%	-3%	-4%
COc1cccc(OCCNC(=O)c2ccccc2Sc2ccccc2C#N)c1	0	0%	0%	?	16µM*	-10%
CS(=O)(=O)N(CC(=O)Nc1ccc(CC#N)cc1)c1ccc(C23CC4CC(CC(C4)C2)C3)cc1	?	3%	7.1µM*	?	16µM*	-38%
COc1ccc(N2CCN(c3oc(Cc4ccccc4)nc3C#N)CC2)cc1	-7	8%	14%	?	13µM*	-11%
COCC(=O)N1CCC2(CCCN(Cc3nccs3)C2)CC1	.	.	.	-4%	-5%	.
NC(=O)[C@H]1CC2(CC(c3cccc(NC(=O)COc4ccc(Cl)cc4)c3)=NO2)CN1C(=O)C(c1ccccc1)c1ccccc1 (some centres undefined)	?	4%	?	6.5µM*	13µM*	-7%
CCOC(=O)N1CCN(C(=O)CSCc2ccc(Br)cc2)CC1	-60*	5%	?	-23%	?	-73%
Cc1cc(NC(=O)C2CCN(C(=O)c3ccco3)CC2)ccc1Br	-2	.	-26%	?	?	-12%
CCOc1ccccc1NC(=O)N1CCCC(c2nc3c(nnn3Cc3ccc(C)cc3)c(=O)[nH]2)C1 (centres undefined)	-1	4%	61%	29µM*	?	1%
CCN1/C(=C/c2ccc3cc(C)cc(C)c3[n+]2CC)Sc2cc(C)ccc21	-97*	5%	157%	0.65µM*	0.18µM*	-117%
